Neddyl block = inhibitors of human cullin neddylation | P61081+Q13564 | TR-FRET cullin neddylation, biochemical | AID 651699 | calls only at 25 µM | actives 0.58% (n = 360,000); in the data active = inhibition above about 36%
UHRF1 MBD2 ctr = UHRF1 methyl-DNA binding inhibition; Q96T88; actives 0.75% (n = 370,000); inhibition, % at 4.4 µM; UHRF1 binding to methylated oligo, TR-FRET; AID 687016; in the data active = inhibition above about 21%;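 also: UHRF1 SRA domain binding a hemimethylated CpG hairpin DNA probe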
Target sequence (Q96T88 whole entry, looked up, the tested form may be a part): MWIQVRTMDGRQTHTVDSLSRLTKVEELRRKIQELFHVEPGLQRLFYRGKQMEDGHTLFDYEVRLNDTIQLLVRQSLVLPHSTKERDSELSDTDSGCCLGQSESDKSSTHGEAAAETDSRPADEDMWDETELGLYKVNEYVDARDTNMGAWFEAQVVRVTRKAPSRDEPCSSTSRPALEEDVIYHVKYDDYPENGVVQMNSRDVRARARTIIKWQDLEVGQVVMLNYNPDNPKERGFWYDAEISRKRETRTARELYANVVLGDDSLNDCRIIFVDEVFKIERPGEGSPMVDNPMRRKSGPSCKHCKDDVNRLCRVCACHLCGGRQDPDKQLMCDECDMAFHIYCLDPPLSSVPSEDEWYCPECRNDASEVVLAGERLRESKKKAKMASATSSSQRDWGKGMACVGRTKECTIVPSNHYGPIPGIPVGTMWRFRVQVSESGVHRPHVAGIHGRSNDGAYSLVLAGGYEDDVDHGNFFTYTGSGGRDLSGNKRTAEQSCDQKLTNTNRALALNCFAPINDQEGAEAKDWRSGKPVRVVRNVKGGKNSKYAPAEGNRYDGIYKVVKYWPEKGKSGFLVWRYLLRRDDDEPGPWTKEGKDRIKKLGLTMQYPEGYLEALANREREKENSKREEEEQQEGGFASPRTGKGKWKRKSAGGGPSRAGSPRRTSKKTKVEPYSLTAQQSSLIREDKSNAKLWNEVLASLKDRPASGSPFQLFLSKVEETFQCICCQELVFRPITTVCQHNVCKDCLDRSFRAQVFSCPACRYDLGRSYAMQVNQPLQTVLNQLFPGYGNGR
UBC13 inh = human UBC13 polyubiquitination inhibition; P61088; inhibition, % at 20 µM; UBC13 polyubiquitin chain formation, TR-FRET; actives 0.47% (n = 330,000); AID 485273; in the data active = inhibition above about 45%, passing the limit was not always enough; inconclusive = no clear call, values can overlap the other calls
MBD2 DNA inh = inhibitors of human MBD2 binding to methylated oligonucleotide | Q9UBB5 | TR-FRET | inhibition, % at 4.4 µM | actives 0.31% (n = 370,000) | AID 686964; in the data active = inhibition above about 13%
Casp3 counter = caspase-3 inhibition (UBC13 counter-screen). AID 488856. actives 4% (n = 1,400). Recombinant caspase-3, Caspase-Glo 3/7 luminescence, 60 min. shares compounds with UBC13 inh. inhibition, % at 20 µM;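 active = mean inhibition across replicates above about 26%, limit read from the data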
UBC13 confirm = human UBC13 polyubiquitin inhibition, confirmed; shares compounds with UBC13 inh; UBC13 polyubiquitination, TR-FRET, biochemical; inhibition, % at 10 µM; actives 68% (n = 1,400); AID 488859; in the data active = inhibition above about 45%; inconclusive = no clear call, values can overlap the other calls
Large screens that a line does not name were inactive (follow-up assays come after a bar, where shown). The list is not random: actives were taken first. Their share in the collection is about 1.8%.

CCN(CC)CCOC(=O)c1ccc(N/C=C(/C#N)c2nc(-c3ccc(OC)c(OC)c3)cs2)cc1	Neddyl block active, UBC13 inh 117.2 | Casp3 counter inactive | UBC13 confirm 137.9
CCN1CCN(CCCNC(=O)c2ccc(/C=C3/Sc4ccccc4N(Cc4ccccc4F)C3=O)cc2)CC1	UBC13 inh 46 (not shown: Neddyl block) | Casp3 counter inactive | UBC13 confirm 54
COc1ccccc1CNC(=O)c1ccc(OCC2CCCO2)cc1 (centres undefined)	none
c1ccc(C[C@H]2CNCCN2CCCCC2CCCCC2)cc1	UBC13 inh 60.9 | Casp3 counter inactive | UBC13 confirm 67.5
CCOc1cccc2sc(N(CCCN(C)C)C(=O)c3ccc(C(=O)c4ccccc4)cc3)nc12	none
COc1ccc(-c2ccc(C(=O)Nc3ccccc3)c3occc23)c(C)c1	none (no result: UBC13 inh)
COCc1cc(=O)[nH]c(Nc2nc3ccc(C)cc3o2)n1	UBC13 inh 74.2 | Casp3 counter 26.9 | UBC13 confirm 89.2
O=C1OC(N2C(=O)CC[C@H]2C(=O)Nc2ccc(Br)cc2F)c2ccccc21 (some centres undefined)	none
Cc1cc(C)cc(C(=O)NCC(=O)N(C)CCOc2ccccc2)c1	none
COc1ccccc1C(=O)N=c1sc2c(C)ccc(OC)c2n1C	UBC13 inh 48 | Casp3 counter 73 | UBC13 confirm inconclusive
COc1ccc(OC)c2sc(N(CCCN(C)C)C(=O)c3ccc(S(=O)(=O)N4CCc5ccccc5C4)cc3)nc12	UBC13 inh 100.5 (no result: Neddyl block, UHRF1 MBD2 ctr, MBD2 DNA inh) | Casp3 counter inactive | UBC13 confirm 118.0
Cc1ccc(Nc2nc(NCc3ccco3)c3ccccc3n2)cc1	UBC13 inh 51 (not shown: Neddyl block) | Casp3 counter inactive | UBC13 confirm 93
CN(C)c1ccc(/C=N/NC(=O)CCCO)cc1	none
CCOc1ccc(Nc2nc(NCC3CCCO3)c3ccccc3n2)cc1 (centres undefined)	UBC13 inh 66 | Casp3 counter inactive | UBC13 confirm 86
COc1cccc(/C=N\NC(=O)c2sc(N)nc2C)c1OC	UBC13 inh 105 | Casp3 counter inactive | UBC13 confirm 110
C#CCOCCOCCOCCNc1nc(N2CCN(C(=O)[C@H](CO)n3cc([C@@H](N)C(C)C)nn3)CC2)nc(N2CCN(C(=O)[C@H](CCCCN)n3cc([C@@H](N)[C@H](C)CC)nn3)CC2)n1	UBC13 inh 84.0 | Casp3 counter inactive | UBC13 confirm 59.4
CCOc1cccc2sc(N(CCCN(C)C)C(=O)c3ccc(S(=O)(=O)N(CC)Cc4ccccc4)cc3)nc12	UBC13 inh 51 | Casp3 counter inactive | UBC13 confirm 93
CC/C(=C(\c1ccc(O)cc1)c1ccc(OCCN(C)C)cc1)c1ccccc1	UBC13 inh 79 | Casp3 counter inactive | UBC13 confirm 55
CCC(C)(C)c1ccc(OCCCC[n+]2cccc(C)c2C)c(C(C)(C)CC)c1	UBC13 inh 82 | Casp3 counter inactive | UBC13 confirm 100
Cc1cccc(NC2SC(=O)N(CC(=O)O)C2=O)c1 (centres undefined)	none
NC(=S)N/N=C/c1ccc(-n2nncc2-c2ccc(Cl)cc2)cc1	none (no result: UHRF1 MBD2 ctr, MBD2 DNA inh)
CSCCC(NC(=O)c1ccccc1Cl)C(=O)N1CCN(C(C)=O)CC1 (centres undefined)	none
COc1ccc(CNC(=O)c2cc3c(C)nc4ccccc4c3o2)c(OC)c1	none (no result: UHRF1 MBD2 ctr, MBD2 DNA inh)
CCNc1c2c(nc3ccccc13)CC(C)(C)CC2=O	none
CCOC(=O)C1=C(c2ccccc2)NC(N)=NC1c1ccc(OCc2ccc(Cl)cc2)c(OC)c1 (centres undefined)	UBC13 inh 48.8 | Casp3 counter inactive | UBC13 confirm 87.3
COc1ccc(C(=O)Nn2c(SCC(=O)NCc3ccccc3)nc3ccccc3c2=O)cc1	UBC13 inh 52 | Casp3 counter inactive | UBC13 confirm 58
O=C1Nc2cc(C(=O)NCCCN3CCOCC3)ccc2S/C1=C/c1ccccc1F	none
O=C(N/N=C/c1ccccn1)c1cc(-c2ccccc2Cl)n[nH]1	UBC13 inh 47 | Casp3 counter inactive | UBC13 confirm inactive
O=C(CSC1=NS(=O)(=O)c2ccccc21)Nc1ccccc1	UBC13 inh 47 | Casp3 counter inactive | UBC13 confirm inactive
CCOc1ccccc1NC(=O)COc1cccnc1[N+](=O)[O-]	UBC13 inh 51.1 | Casp3 counter inactive | UBC13 confirm inactive
CCCCNS(=O)(=O)c1ccc(OC)c2ncccc12	none
Cc1sc(NC(=O)c2ccco2)c(C(c2cccnc2)N2CCC(C)CC2)c1C (centres undefined)	none (not shown: Neddyl block)
CCCc1c(O)nc(SC2CC(=O)N(c3cc(OC)ccc3OC)C2=O)[nH]c1=O (centres undefined)	none
O=C(NCC1CCN(Cc2ccccc2F)CC1)C1CCCN(c2ncnc3c2nc2n3CCCCC2)C1 (centres undefined)	UBC13 inh 46.7 | Casp3 counter inactive | UBC13 confirm 60.3
CC(c1ccccc1)c1nnc(NC(=O)Nc2ccccc2F)s1 (centres undefined)	none
COc1cccc(OCC(O)CN2CCN(CCN3C(=O)c4cccc5cccc(c45)C3=O)CC2)c1 (centres undefined)	UBC13 inh 61.2 | Casp3 counter inactive | UBC13 confirm 62.9
C#CCOCCOCCOCCNc1nc(N2CCN(C(=O)[C@H]([C@@H](C)CC)n3cc(CCCN=C(N)N)nn3)CC2)nc(N2CCN(C(=O)[C@H](CCCCN)n3cc(CCCC)nn3)CC2)n1	UBC13 inh 71.0 | Casp3 counter inactive | UBC13 confirm 46.7
CCOc1ccc(NC(=O)CN(C)C(=O)c2ccc3[nH]c4c(c3c2)CC(C)CC4)cc1OCC (centres undefined)	none
COC(=O)Cc1c(C)nc2nc(-c3ccc(OC)cc3)[nH]n2c1=O	none (not shown: Neddyl block)
NC(N)=NCCCC(NC(=O)c1ccccc1)C(=O)Nc1ccc2ccccc2c1 (centres undefined)	UBC13 inh 48 | Casp3 counter inactive | UBC13 confirm inactive
O=C(COc1ccccc1)NCc1nnc(SCC(=O)Nc2nccs2)n1-c1ccccc1	none
CC(C)OC(=O)CSc1nnc(-c2ccncc2)n1N	none
CCCCOc1ccc(C(=O)NNC(=S)NC(=O)CC)cc1	none (no result: UHRF1 MBD2 ctr, UBC13 inh, MBD2 DNA inh)
